# Assay results reported in PubChem BioAssay.
# Activity calls are given as the source filed them.
# Tests used:
# Albumin (Bos taurus) = Albumin (Bos taurus) (UniProt P02769); assay: compounds binding labelled BSA control protein – biochemical, small-molecule microarray, Alexa647 label, 635/667 nm fluorescence, artefact control for SMM control protein annotation, profiling panel (AID 1118); details: BSA-A647 binding, fluorescence 635 nm, higher = more signal;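 further: score merges 667 nm emission intensity and signal-to-noise per printed compound spot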
# Sequence of Albumin (Bos taurus) (P02769 whole entry, looked up): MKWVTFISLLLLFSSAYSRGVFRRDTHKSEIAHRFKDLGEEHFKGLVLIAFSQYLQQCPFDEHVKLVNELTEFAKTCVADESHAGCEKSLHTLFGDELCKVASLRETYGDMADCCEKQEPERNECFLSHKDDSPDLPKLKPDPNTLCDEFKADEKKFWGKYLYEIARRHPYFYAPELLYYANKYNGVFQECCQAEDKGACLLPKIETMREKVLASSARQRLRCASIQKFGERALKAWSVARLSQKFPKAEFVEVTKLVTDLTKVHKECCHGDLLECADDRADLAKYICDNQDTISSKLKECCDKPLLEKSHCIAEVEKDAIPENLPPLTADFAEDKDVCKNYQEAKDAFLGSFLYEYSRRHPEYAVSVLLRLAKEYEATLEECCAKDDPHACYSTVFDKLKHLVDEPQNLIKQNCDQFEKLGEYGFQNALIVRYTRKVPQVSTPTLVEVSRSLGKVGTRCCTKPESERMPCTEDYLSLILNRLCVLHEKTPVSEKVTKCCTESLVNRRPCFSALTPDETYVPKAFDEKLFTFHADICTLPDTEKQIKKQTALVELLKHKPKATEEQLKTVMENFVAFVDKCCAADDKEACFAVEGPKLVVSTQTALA
# [1] = probe aXIP binding to arrayed compounds – biochemical, NeuroSMM set, 635/667 nm fluorescence, primary screen (AID 1119); details: small-molecule microarray, higher = more signal, called active from +8 up or from −8 down;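 further: probe is the protein aXip251-270 applied at 1 µg/mL to compound-printed slides; binding of probe to printed compounds measured as 667 nm fluorescence plus signal to noise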
# [2] = probe aNOTCH3 binding on compound microarray – biochemical, small-molecule microarray, 635/667 nm fluorescence, primary screen (AID 1120); details: higher = more signal;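 further: probe is a biotin-tagged antibody raised against NOTCH3 rather than NOTCH3 protein; score merges spot fluorescence near 667 nm with spot signal to noise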
# [3] = probe aNOTCH2 binding on compound microarray – biochemical, small-molecule microarray, 635/667 nm fluorescence, primary screen (AID 1121); details: higher = more signal;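 further: score merges feature fluorescence read at 667 nm with its signal to noise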
# [4] = biological target: Carbonic anhydrase 2 (Homo sapiens) (UniProt P00918); assay: compounds binding carbonic anhydrase 2 – biochemical, small-molecule microarray, Alexa647-labelled CAII, profiling panel (AID 1122); details: CAII-A647 binding fluorescence, higher = more signal
# [5] = COS7 lysate on small-molecule microarray, probe aHis, 635 nm (AID 1123); details: COS7 cell lysate, fluorescence, higher = more signal;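 further: z-score combines 667nm fluorescence intensity with signal-to-noise per printed compound spot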
# [6] = probe aLAP1 signal on lysate-treated microarray – cell lysate, small-molecule microarray, COS7 lysate, primary screen (AID 1124); details: probe aLAP1, fluorescence, higher = more signal;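 further: lysate comes from COS7 cells expressing LAP1 and is applied at 0.3 µg/mL; score merges spot fluorescence near 667 nm with signal-to-noise over triplicate slides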
# Sam68 (KHDRBS1) = assay: compounds binding KHDRBS1 protein – biochemical, small-molecule microarray, 635 nm fluorescence, primary screen (AID 1125); details: higher = more signal;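 further: score merges 667 nm channel intensity with signal to noise over triplicate slides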
# [7] = tested on: Chordin-like protein 2 (CHRDL2); assay: compounds binding chordin-like 2 – biochemical, small-molecule microarray, 635 nm fluorescence, primary screen (AID 1126); details: fluorescence 635 nm, higher = more signal;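 further: printed compound slides probed with Chrdl2 protein at 4 µg/mL for 1 h at 4 C; score merges 667 nm emission intensity with signal to noise over three replicate slides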
# [8] = biological target: Concanavalin-A (Canavalia ensiformis) (UniProt P02866); assay: compounds binding concanavalin A lectin – biochemical, small-molecule microarray, Alexa647 label, 635 nm, artefact control for SMM control protein annotation, primary screen (AID 1127); details: ConA-A647 binding fluorescence, higher = more signal;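 further: z combines 667 nm emission intensity with signal-to-noise across three replicate slides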
# Sequence of Concanavalin-A (Canavalia ensiformis) (P02866 whole entry, looked up): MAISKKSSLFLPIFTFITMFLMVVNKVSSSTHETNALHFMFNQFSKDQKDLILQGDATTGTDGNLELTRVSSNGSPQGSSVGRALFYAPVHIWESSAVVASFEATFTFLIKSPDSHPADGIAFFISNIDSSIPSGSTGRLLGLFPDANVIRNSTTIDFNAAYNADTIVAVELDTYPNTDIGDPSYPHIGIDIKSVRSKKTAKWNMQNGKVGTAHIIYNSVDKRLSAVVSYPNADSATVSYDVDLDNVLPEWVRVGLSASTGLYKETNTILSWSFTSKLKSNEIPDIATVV
# [9] = compounds binding Alexa647 anti-His antibody – biochemical, small-molecule microarray, 635 nm fluorescence, artefact control for SMM control protein annotation, primary screen (AID 1128); details: higher = more signal;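 further: score merges feature fluorescence with signal-to-noise for each printed compound spot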
# [10] = tested on: Human papillomavirus type 1a E7 protein (residues 1-88); assay: HPV1a E7 small-molecule binders, primary screen, biochemical, small-molecule microarray, residues 1-88, 635 nm (AID 1129); details: small-molecule microarray binding, fluorescence 635 nm; higher = more signal
# [11] = biological target: Focal adhesion kinase 1 (Homo sapiens) (UniProt Q05397); assay: PTK2 protein binding on printed compound slides – biochemical, small-molecule microarray, 635/667 nm fluorescence, BSA, DTT, primary screen (AID 1130); details: 635 nm fluorescence, higher = more signal;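 further: composite of spot emission at 667 nm and signal to noise over triplicate slides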
# Sequence of Focal adhesion kinase 1 (Homo sapiens) (Q05397 whole entry, looked up): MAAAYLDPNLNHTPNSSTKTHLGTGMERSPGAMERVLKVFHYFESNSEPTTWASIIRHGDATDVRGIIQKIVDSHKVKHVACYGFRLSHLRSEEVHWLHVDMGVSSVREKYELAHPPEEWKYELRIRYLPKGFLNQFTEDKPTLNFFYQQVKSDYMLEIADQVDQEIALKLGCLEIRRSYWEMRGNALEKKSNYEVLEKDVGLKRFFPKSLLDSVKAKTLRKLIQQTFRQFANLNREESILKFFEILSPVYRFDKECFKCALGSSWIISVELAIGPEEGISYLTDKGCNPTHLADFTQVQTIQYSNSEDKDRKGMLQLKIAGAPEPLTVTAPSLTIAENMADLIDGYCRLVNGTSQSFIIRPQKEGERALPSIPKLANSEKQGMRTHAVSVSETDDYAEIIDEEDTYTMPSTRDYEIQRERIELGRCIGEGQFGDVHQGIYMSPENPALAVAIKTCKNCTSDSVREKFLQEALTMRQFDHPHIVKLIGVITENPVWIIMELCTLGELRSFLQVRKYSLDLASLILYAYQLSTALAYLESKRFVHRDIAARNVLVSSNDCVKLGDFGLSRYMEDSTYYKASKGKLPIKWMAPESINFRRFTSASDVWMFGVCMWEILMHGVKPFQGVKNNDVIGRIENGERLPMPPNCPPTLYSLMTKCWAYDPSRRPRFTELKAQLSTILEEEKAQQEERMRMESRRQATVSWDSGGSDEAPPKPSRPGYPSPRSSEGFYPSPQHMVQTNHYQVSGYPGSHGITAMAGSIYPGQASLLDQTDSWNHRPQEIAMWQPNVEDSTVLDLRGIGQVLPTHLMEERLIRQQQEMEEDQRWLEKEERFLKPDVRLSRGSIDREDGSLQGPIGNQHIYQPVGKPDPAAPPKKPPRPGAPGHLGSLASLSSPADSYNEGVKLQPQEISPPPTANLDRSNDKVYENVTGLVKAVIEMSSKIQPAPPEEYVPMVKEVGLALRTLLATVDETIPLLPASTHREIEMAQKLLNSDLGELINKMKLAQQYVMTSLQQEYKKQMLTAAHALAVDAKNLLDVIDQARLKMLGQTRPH
# [12] = tested on: Fibrinogen (Alexa647-labelled); assay: Alexa647-fibrinogen binding to printed small molecules – biochemical, small-molecule microarray, 635/667 nm fluorescence, artefact control for SMM control-protein annotation, profiling panel (AID 1131); details: fibrinogen-A647 binding fluorescence, higher = more signal;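 further: z-score merges 667 nm fluorescence with per-spot signal-to-noise over triplicate slides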
# [13] = biological target: Follistatin (Homo sapiens) (UniProt P19883); assay: FST protein binding to printed compounds – biochemical, small-molecule microarray, 635/667 nm fluorescence, primary screen (AID 1132); details: 635 nm fluorescence, higher = more signal
# Sequence of Follistatin (Homo sapiens) (P19883 whole entry, looked up): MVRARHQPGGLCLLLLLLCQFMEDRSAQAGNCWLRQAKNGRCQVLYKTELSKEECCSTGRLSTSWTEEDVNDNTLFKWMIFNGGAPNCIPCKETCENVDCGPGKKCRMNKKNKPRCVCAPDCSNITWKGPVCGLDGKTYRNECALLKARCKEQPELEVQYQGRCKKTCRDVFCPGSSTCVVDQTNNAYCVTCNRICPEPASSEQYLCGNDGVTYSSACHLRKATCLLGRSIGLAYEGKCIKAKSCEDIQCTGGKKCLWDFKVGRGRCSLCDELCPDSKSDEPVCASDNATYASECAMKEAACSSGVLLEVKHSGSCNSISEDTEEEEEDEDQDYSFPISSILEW
# [14] = biological target: Fibroblast growth factor 2 (Homo sapiens) (UniProt P09038); assay: basic fibroblast growth factor binding to printed compounds – biochemical, small-molecule microarray, 635/667 nm fluorescence, primary screen (AID 1133); details: FGF2, fluorescence 635/667, higher = more signal
# Sequence of Fibroblast growth factor 2 (Homo sapiens) (P09038 whole entry, looked up): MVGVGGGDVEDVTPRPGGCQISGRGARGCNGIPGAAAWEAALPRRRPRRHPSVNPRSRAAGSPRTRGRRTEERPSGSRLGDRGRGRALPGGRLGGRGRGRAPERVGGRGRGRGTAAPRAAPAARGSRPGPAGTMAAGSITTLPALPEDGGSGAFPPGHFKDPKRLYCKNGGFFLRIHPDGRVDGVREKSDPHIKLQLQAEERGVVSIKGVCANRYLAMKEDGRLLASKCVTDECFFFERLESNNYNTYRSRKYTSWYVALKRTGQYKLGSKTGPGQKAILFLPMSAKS
# [15] = JC-1 mitochondrial potential readout, lung cancer cells – cell-based, A549, JC-1 fluorescence, basal, 24 h, 100 nL, profiling panel (AID 1138); details: higher = more signal;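 further: A549 lung adenocarcinoma cells under basal conditions with no added stimulus; test concentration not given here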
# Lefty1 = Lefty1 protein binding to printed compounds – biochemical, small-molecule microarray, 635/667 nm fluorescence, primary screen (AID 1139); details: fluorescence 635/667, higher = more signal
# [16] = tested on: wheat germ agglutinin (Triticum aestivum), Alexa647-labelled; assay: Alexa647-WGA lectin binding to printed small molecules – biochemical, small-molecule microarray, 635/667 nm fluorescence, artefact control for SMM control-protein annotation, profiling panel (AID 1140); details: WGA-A647 binding, 635 nm fluorescence, higher = more signal;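 further: score merges 667 nm feature emission with signal to noise over triplicate slides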
# [17] = biological target: Luciferin 4-monooxygenase (Photinus pyralis) (UniProt P08659); assay: inhibition of purified Photinus pyralis luciferase – biochemical, luminescence, purified enzyme, 2006 set, primary screen (AID 1141); details: purified firefly luciferase, SteadyGlo luminescence, 30 min; higher = more signal, called active from +8 up or from −8 down;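 further: cell-free assay with purified firefly luciferase at 100 ng per well in PBS; test concentration not given here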
# Sequence of Luciferin 4-monooxygenase (Photinus pyralis) (P08659 whole entry, looked up): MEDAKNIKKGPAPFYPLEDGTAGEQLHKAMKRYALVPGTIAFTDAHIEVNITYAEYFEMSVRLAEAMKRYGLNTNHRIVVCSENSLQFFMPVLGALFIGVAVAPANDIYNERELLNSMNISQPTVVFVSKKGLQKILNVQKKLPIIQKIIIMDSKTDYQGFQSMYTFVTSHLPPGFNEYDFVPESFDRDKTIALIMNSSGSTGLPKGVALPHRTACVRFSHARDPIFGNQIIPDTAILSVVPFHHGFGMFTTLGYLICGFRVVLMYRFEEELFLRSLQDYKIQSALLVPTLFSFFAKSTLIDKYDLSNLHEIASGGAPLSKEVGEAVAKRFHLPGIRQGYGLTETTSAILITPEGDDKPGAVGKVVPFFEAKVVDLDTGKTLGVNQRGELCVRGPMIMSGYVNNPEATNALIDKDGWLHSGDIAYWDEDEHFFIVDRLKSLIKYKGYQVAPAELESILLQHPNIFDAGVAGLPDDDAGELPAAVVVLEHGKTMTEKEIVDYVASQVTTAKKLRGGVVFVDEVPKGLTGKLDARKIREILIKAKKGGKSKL
SMILES,composite z-score (Albumin (Bos taurus)),composite Z-score [1],composite z-score [2],composite z-score [3],composite z-score [4],composite z-score [5],composite z-score [6],composite z-score (Sam68 (KHDRBS1)),composite z-score [7],composite z-score [8],composite z-score [9],composite z-score [10],composite z-score [11],composite z-score [12],composite z-score [13],composite z-score [14],z-score [15],composite z-score (Lefty1),composite z-score [16],z-score [17]
CN(C)C(=O)[C@@]1(Cc2ccccc2CN=[N+]=[N-])COC(c2ccc(OCCCO)cc2)=N1,0.819,-0.0705 (inactive),-0.0048,-0.156,0.572,1.78,-0.0884,0.0673,-0.781,1.04,1.81,1.15,0.652,0.949,-0.0539,-0.572,1.43,-0.42,0.603,1.15 (inactive)
COCCOC(=O)N1C(=O)[C@@]2(c3ccccc31)[C@H](c1ccc(O)cc1)N1[C@H](c3ccccc3)[C@H](c3ccccc3)OC(=O)[C@H]1[C@@H]2C(=O)N1CCCCCCC1,0.46,4.53 (inactive),1.98,0.851,0.863,3.62,1.18,1.3,1.58,1.14,2.71,1.21,0.791,0.941,1.46,1.74,-1.16,1.72,1.43,0.171 (inactive)
C#CCN1[C@@H](Cc2ccccc2)C(=O)O[C@H](Cc2ccccc2)[C@@H]1/C=C/C1CC1,-0.215,0.196 (inactive),0.0999,-0.126,0.486,0.92,-0.103,0.713,0.646,-0.741,1.3,1.01,0.0423,-0.287,1.27,0.43,4.04,1.1,0.884,-0.415 (inactive)
C=CCN1Cc2ccccc2[C@H]2OC(c3ccc(OCCCO)cc3)=N[C@@]2(CCS(=O)(=O)c2ccccc2)C1=O,0.465,1.79 (inactive),0.0562,-0.0135,0.614,3.07,0.333,1.31,0.843,1.16,2.05,1.22,0.621,0.0869,1.37,1.37,0.35,0.507,0.77,-0.884 (inactive)
O=C1[C@@H]2[C@@H](CC(COc3ccccc3)=C([C@H](O)CCc3ccccc3)[C@@H]2CO)C(=O)N1Cc1ccccc1,0.574,0.356 (inactive),0.15,-0.148,0.42,1.05,0.424,0.582,0.249,0.929,1.71,0.332,1.2,0.724,0.561,0.175,2.07,0.715,0.124,-0.172 (inactive)
Cc1ccc(S[C@]2(C(=O)NCc3ccccc3)CC(=O)N(Cc3ccccc3C(F)(F)F)[C@@H]2c2ccc(CO)cc2)cc1,-0.17,0.131 (inactive),-0.413,0.0022,-0.333,0.397,-0.618,0.199,-1.77,-0.586,-0.645,-0.347,-0.496,0.443,-1.4,-0.574,0.802,-1.51,-0.212,-0.0819 (inactive)
COC(=O)[C@@]1(Cc2ccccc2)N=C(c2ccc(OCCCO)cc2)O[C@H]1c1ccccc1CN=[N+]=[N-],-0.158,0.282 (inactive),0.0655,-0.12,0.6,2.02,-0.415,1.2,-0.111,0.505,1.91,0.997,0.291,0.447,1.33,1.02,-1.07,0.434,0.0777,-2.05 (inactive)
CCCN1C(=O)[C@]2(CCC(=O)OC(C)(C)C)N=C(c3ccc(OCCCO)cc3)O[C@@H]2c2ccccc21,0.151,-0.12 (inactive),-0.0044,-0.0732,0.2,1.42,0.651,0.8,0.405,1.03,0.144,1.01,0.497,0.496,1.49,0.714,0.719,0.37,0.0961,-1.55 (inactive)
COC(=O)C(CC#Cc1ccc2c(c1)[C@]1(C(=O)N2)[C@H](C(=O)NC[C@H](O)c2ccccc2)[C@H]2C(=O)O[C@H](c3ccccc3)[C@H](c3ccccc3)N2[C@@H]1c1ccccc1OCCO)C(=O)OC,-0.119,-0.154 (inactive),0.0779,-0.115,0.376,2.14,0.298,1.25,0.557,1.01,2.68,1.23,0.289,0.478,1.25,1.56,-0.693,0.221,1.09,0.742 (inactive)
C=C(/C(=C/C[C@@H](OC(C)=O)c1cccc(OCCO)c1)c1cnc2ccccc2c1)C(C)C,0.286,0.19 (inactive),-0.0787,-0.124,0.803,1.26,-0.149,0.869,1.38,0.629,0.607,0.472,0.138,-0.31,1.5,1.68,0.41,1.55,1.07,-0.614 (inactive)
C=CCN1C(=O)[C@@]2(O[C@@H](CCn3cc([C@H](O)c4ccccc4)nn3)[C@H]([Si](C)(C)c3ccc(OC)cc3)[C@H]2C)c2cc(N3C(=O)c4cccc5cccc3c45)ccc21,0.0345,-0.212 (inactive),-0.272,-0.223,0.106,0.436,0.0703,-0.233,-1.02,0.341,0.338,-0.526,-0.204,-0.295,-0.638,-0.722,1.36,-0.475,-0.22,-0.0152 (inactive)
